# According to paper PMC4336329 (PLoS ONE, 2015):
# The campaign covered roughly 310,000 compounds. About 14,000 (4.5%) showed an effect of 50% or more. The effect is printed as a negative number. The entries come from a sample that favours strong results as a whole.
# Target: human ether-à-go-go-related gene (hERG) potassium channel (human, UniProt Q12809)
# Experiment: primary screen, population patch clamp on CHO cells stably expressing hERG; higher = less effect of the substance
# 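Note: peak tail current of the secondary pulse compared with the same well before compound.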
# Sequence of human ether-à-go-go-related gene (hERG) potassium channel (Q12809 whole entry, looked up): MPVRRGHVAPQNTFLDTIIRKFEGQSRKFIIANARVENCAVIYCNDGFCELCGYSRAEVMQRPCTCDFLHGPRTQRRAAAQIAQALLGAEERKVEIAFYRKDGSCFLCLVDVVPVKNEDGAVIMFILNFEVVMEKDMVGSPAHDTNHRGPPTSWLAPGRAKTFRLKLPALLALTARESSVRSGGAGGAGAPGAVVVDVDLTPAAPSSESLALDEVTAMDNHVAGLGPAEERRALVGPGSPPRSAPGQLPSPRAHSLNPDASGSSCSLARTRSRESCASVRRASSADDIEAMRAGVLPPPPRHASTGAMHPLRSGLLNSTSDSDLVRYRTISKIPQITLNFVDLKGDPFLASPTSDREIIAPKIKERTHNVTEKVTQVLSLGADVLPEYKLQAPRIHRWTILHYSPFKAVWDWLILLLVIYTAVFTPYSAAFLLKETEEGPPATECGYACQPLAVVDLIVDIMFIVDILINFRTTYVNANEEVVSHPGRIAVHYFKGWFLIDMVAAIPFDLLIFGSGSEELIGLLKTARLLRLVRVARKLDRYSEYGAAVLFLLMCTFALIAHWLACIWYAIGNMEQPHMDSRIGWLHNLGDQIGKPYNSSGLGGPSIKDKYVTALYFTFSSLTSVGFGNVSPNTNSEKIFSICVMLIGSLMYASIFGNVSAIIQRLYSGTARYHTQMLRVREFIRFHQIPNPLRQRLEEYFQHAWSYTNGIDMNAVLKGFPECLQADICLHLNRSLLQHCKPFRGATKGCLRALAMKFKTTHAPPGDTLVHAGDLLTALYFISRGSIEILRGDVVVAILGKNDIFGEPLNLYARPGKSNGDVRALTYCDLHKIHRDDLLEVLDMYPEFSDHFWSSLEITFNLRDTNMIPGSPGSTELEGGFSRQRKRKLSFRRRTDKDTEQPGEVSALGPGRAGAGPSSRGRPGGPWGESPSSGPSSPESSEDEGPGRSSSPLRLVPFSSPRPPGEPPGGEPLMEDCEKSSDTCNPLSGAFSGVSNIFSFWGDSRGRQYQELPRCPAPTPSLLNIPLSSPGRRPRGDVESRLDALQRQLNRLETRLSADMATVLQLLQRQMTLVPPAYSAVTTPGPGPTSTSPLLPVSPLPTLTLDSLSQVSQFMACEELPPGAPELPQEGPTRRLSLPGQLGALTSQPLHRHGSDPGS
row,SMILES,"hERG current change (%, negative = inhibition) at 10uM"
1,COc1cccc(NC(=O)c2cc([N+](=O)[O-])ccc2NC(=O)CNCC2CCCO2)c1 (stereo not drawn),-16.4%
2,COc1cccc(-c2nnc3sc(C4CCCCC4)nn23)c1,-45.2%
3,COc1ccc(OCC(=O)N2CCCC(N3CCN(c4ccccc4C)CC3)C2)cc1 (stereo not drawn),-85.9%
4,CC(C)N1CC(C(=O)O)CC1=O (stereo not drawn),19%
5,Cn1c(CCN2CCCCC2)nc2cc(NC(=O)Nc3ccccc3)ccc21,-28%
6,CCS(=O)(=O)N1CCN(Cc2ccncc2)CC1.O=C(O)C(=O)O,13.2%
7,O=C(/C(C=Nc1ccc(F)cc1)=C(/O)c1ccco1)C(F)(F)F,-26.7%
8,COc1ccc(NC(=O)CN2CCCCC2)cc1.O=C(O)C(=O)O,3.8%
9,Cc1ccc(/C=N/c2sc3c(c2C(N)=O)CCCC3)o1,23.3%
10,Cc1nn(-c2cccc([N+](=O)[O-])c2)c(N)c1-c1ccccc1,-68.7%
11,Cc1ccc(C(c2cc(Cl)c3cccnc3c2O)N2CCN(C)CC2)cc1 (stereo not drawn),-9.97%
12,Nc1c(Cl)cc(C2=NCCn3c2c2ccc([N+](=O)[O-])cc2[n+]3[O-])cc1Cl,-54.8%
13,Cc1ccc(-n2c(=O)[nH]c3c(C(N)=O)nc(-c4ccc(C)o4)nc32)cc1,14.7%
14,CC(C)(C#CCN1CCCCC1)OCCOC(c1ccccc1)c1ccccc1.Cl,-21.3%
15,CCN(CC(=O)NCc1ccc(F)cc1)C(=O)CCNS(=O)(=O)c1cccc(C)c1,-51.9%
16,Cc1ccc(OCC(=O)NCCNC(=O)COc2ccc(C)cc2)cc1,9.34%
17,CCOc1ccc(NC(=O)CN(C)C(=O)c2ccc(NC3CC3)c([N+](=O)[O-])c2)cc1OCC,-59%
18,COC(=O)C1=C(C(=O)OC)C(c2ccc(OC)c(OC)c2)c2sc(=O)[nH]c2S1 (stereo not drawn),-54.8%
19,CNC(=O)/C(=C\c1ccc2c(c1)OCO2)NC(=O)c1ccc(Br)cc1,-56.5%
20,CCOC(=O)N1CCN(CC(O)COc2ccc(CC)cc2)CC1.Cl (stereo not drawn),-31.2%
21,CCCCNc1c2c(nc3c(-c4ccccc4)c(C)nn13)CCC2,-3.59%

row,SMILES,"hERG current change (%, negative = inhibition) at 10uM"
1,Cc1cc(NC(=O)c2cccs2)ncc1NC(=O)C(C)(C)C,9.59%
2,C#CCNC(=O)C1=C[C@H](c2ccc(C(F)(F)F)cc2)C[C@H](OCCCCO)O1,-6.12%
3,CCOc1ccc(NC(=O)NCC2CCN(c3ccc(OC)cc3)C2)cc1 (stereo not drawn),-7.35%
4,CN(Cc1ccccc1)S(=O)(=O)c1ccc(N2CCCC2=O)cc1,-12.7%
5,CCc1ccc(N(CC(=O)Nc2ccccc2C(=O)N2CCCC2)S(C)(=O)=O)cc1,-10.6%
6,Nc1nc(CSCc2ccccc2)nc(N2CCOCC2)n1,-10.2%
7,CCOc1ccc(N(C)Cc2cc(=O)oc3ccc(OCC)cc23)cc1,-1.17%
8,Cc1occc1C(=O)NNC(=O)c1ccccc1F,13%
9,COC(=O)CN1C(c2cccc(Cl)c2)=Nc2ccc(Cl)cc2C1c1ccccc1 (stereo not drawn),1.61%
10,Cc1cc(N2CCN(C)CC2)nc2ccc(NC(=S)NCCN3CCc4ccccc4C3)cc12,-23.7%
11,N#Cc1c(N)sc2c1CCN(CCc1ccccc1)C2,-50.5%
12,CC(=O)c1cc(C#N)c(Oc2cc(C)cc(C)c2)nc1C,-4.94%
13,O=C(CNC(=O)c1ccc(OC(F)F)cc1)NCC1(N2CCOCC2)CCCCC1,-68.5%
14,Brc1ccc(OCCOCCN2CCOCC2)cc1,-9%
15,COC(=O)CSc1nnc(CNc2ccc(F)cc2)o1,14.5%
16,COc1ccccc1CN1CCCC(CNC(=O)c2cccc3ccccc23)C1 (stereo not drawn),-47.8%
17,COC(=O)CC1=C(C(=O)OC)C2(C(=O)N(C)c3ccccc32)C(C#N)=C(N)O1 (stereo not drawn),14.7%
18,O=C(NC1CCCc2ccccc21)C1CCN(c2c3c(nc4ncnn24)CCC3)CC1 (stereo not drawn),-31.3%
19,N#C/C(=C\c1cccnc1)c1nc2ccccc2[nH]1,-10.4%
20,CCCn1c(NCc2cc(OC)ccc2OC)nc2ccccc21,-51.3%
21,COc1cc(CNCCO)cc(Br)c1OCc1ccccc1.Cl,-25.4%

row,SMILES,"hERG current change (%, negative = inhibition) at 10uM"
1,Cc1cc2c(ncn2C(C)C)c(N)c1C,-9.87%
2,Cc1ccccc1C(=O)Nc1ccc(C(=O)N/N=C/c2ccc(O)c(Br)c2)cc1,-2.99%
3,CC1=C(C(=O)OCc2ccccc2)C(c2ccccc2Cl)NC(=O)N1CCCCCC(=O)O (stereo not drawn),-12.4%
4,COc1ccccc1Nc1nc(N)nc(CN2CCN(Cc3ccccc3)CC2)n1,-73.2%
5,CN(Cc1ccccc1)S(=O)(=O)c1ccc(NS(=O)(=O)Cc2ccccc2)cc1,0.139%
6,COc1cccc(-n2c(CN3CCN(c4ccccn4)CC3)nc3ccc([N+](=O)[O-])cc3c2=O)c1,-40%
7,Cc1cnc(NC(=O)CN(C)S(=O)(=O)c2ccc(Cl)cc2)s1,-1.68%
8,Cc1ccc(Cn2c(SCC(C)C)nc3c2c(=O)[nH]c(=O)n3C)cc1,4.21%
9,CC12CCC(=O)N1C(C(=O)Nc1ccc(Cl)c(S(=O)(=O)N3CCCCC3)c1)CS2 (stereo not drawn),-34.3%
10,CN(C)S(=O)(=O)c1ccc(N2CCOCC2)c(C(=O)NCc2ccc3c(c2)OCO3)c1,-14.7%
11,Cc1cccc(N(C(=O)c2csnn2)C(C(=O)NCc2ccccc2)c2ccc(C)o2)c1 (stereo not drawn),-54.6%
12,Clc1ccc(Cn2nnc(-c3ccc(N4CCOCC4)cc3)n2)cc1,4.16%
13,Cc1ccc(OCC(=O)Nc2ccc(N3CCN(C(=O)c4ccc(C)cc4)CC3)cc2)cc1,9.99%
14,S=C(Nc1ccc(Br)cc1)Nc1ccc2c(c1)OCCO2,20.5%
15,OCCC#Cc1ccc(CN2CCN(CCc3ccccc3)C(CCO)C2)cc1 (stereo not drawn),-20.7%
16,O=C(CCc1ccccc1)NNC(=O)C1CCCCC1,-2.12%
17,CCOc1ccc(N2CC(C(=O)N3CCCCC3)CC2=O)cc1 (stereo not drawn),18.6%
18,Cc1ccc(C)c(OCC(=O)N2CCN(C(=O)c3ccco3)CC2)c1,-8.23%
19,O=C(NCC(c1ccco1)N1CCc2ccccc2C1)C(=O)Nc1ccc(F)cc1F (stereo not drawn),-0.136%
20,COc1cc2c(cc1OC)CN(C(=O)C(C)(C)C)CC2,17.6%
21,CCCCCn1c(CN2CCN(C(=O)c3ccco3)CC2)nc2c1c(=O)n(C)c(=O)n2C,-60.5%

row,SMILES,"hERG current change (%, negative = inhibition) at 10uM"
1,O=C(NCc1ccc2c(c1)OCO2)C1CCCN1C(=O)Nc1ccc(Cl)cc1 (stereo not drawn),-17.4%
2,Cc1ccc(NC(=O)C(C)Sc2nc(-c3ccccc3)cc(=O)[nH]2)cc1 (stereo not drawn),20.8%
3,COc1cccc(NC(=O)c2c(F)cccc2F)c1,-6.78%
4,COc1ccccc1CNC(=O)CS(=O)Cc1nc(-c2ccc(OC)c(OC)c2)oc1C (stereo not drawn),-6.47%
5,COc1ccc(C(CC(=O)O)NC(=O)COc2cc(C)ccc2C)cc1OC (stereo not drawn),21.2%
6,CCS(=O)(=O)c1nc(S(=O)(=O)c2ccc(C)cc2)c(NCCCN2CCCC2=O)s1,-11.3%
7,Cl.c1ccc2c(c1)CC(N1CCCCC1)c1ccccc1S2 (stereo not drawn),9.15%
8,CC1CC(C)CN(C(=O)CSc2nc(Cc3cccs3)nc3ccccc23)C1 (stereo not drawn),-13%
9,COc1ccc(C(=O)C2CCCN(Cc3cccn3-c3ccccn3)C2)cc1F (stereo not drawn),-78.5%
10,N#Cc1nc(COc2ccccc2F)oc1NCCCn1ccnc1,-42.5%
11,COc1ccc(S(=O)(=O)N2CCCCCC2)cc1C(=O)N1CCN(c2ccccc2O)CC1,-70.6%
12,O=c1[nH]c(=S)n(Cc2ccc(F)cc2)c(O)c1C=NCCCn1ccnc1,-60.3%
13,COc1ccc(CCC(=O)Nc2nc3ccccc3[nH]2)cc1OC,-55.7%
14,Cc1ccccc1-n1c(SC(C)C(N)=O)nnc1-c1cccnc1 (stereo not drawn),-6.92%
15,CC(C)n1nc(C(=O)OCn2nnc3ccccc3c2=O)c2ccccc2c1=O,10.2%
16,CCOC(=O)C(CCCOc1ccc(C)cc1)C(=O)OCC,-8.52%
17,Cc1cc(=O)oc2ccc(OCC(=O)O)cc12,16.1%
18,CCOC(=O)C1CSC(CC(=O)Nc2ccc(OCC)cc2)C(=O)N1 (stereo not drawn),-5.69%
19,NNC(=O)CN1C(=O)CN=C(c2ccccc2)c2cc(Br)ccc21,-5.51%
20,O=C(NC1CCS(=O)(=O)C1)c1ccc(S(=O)(=O)N2CCCCC2)cc1 (stereo not drawn),1.86%
21,COc1cccc(CN2CC(C(=O)N3CCCC3)CCC2=O)c1 (stereo not drawn),19.4%
